AmpC no deterg: blocks E. coli AmpC beta-lactamase in detergent-free assay | P00811 | AmpC nitrocefin hydrolysis, absorbance 480 nm, 0.0001% Triton | Potency, µM (doses to about 57.1 µM), most hits filed as inhibitors | 0.52% of 330,000 active | AID 485341; further: nearly all actives have a fitted effect of over 20% in size
Target sequence (P00811 whole entry, looked up): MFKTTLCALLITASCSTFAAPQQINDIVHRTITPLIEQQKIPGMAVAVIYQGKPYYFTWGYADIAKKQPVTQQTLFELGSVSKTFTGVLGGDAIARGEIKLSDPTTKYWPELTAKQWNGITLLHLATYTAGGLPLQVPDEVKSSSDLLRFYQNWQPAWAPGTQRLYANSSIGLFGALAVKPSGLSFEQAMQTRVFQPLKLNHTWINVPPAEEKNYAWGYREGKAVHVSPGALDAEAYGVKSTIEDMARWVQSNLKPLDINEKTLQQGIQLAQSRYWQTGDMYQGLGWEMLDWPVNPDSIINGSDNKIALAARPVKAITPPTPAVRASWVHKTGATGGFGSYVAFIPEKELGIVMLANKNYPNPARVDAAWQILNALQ
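AmpC (5.3 nM in the dispensed reagent) in 20 mM phosphate pH 7.0 with 0.01% (detergent screen) or 0.0001% Triton X-100 was preincubated with compounds for 15 min at room temperature. Nitrocefin was then added from an 800 uM solution, and hydrolysis was followed at 480 nm.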
Shiga inhibitor: inhibitors of Shiga toxin in Vero cells. 9.2% of 290,000 active. Vero cells, Shiga toxin protein synthesis inhibition reporter. inhibition, % at 38.7 µM; in the data active means inhibition mostly above about 28%, no sharp cut-off; inactive means mostly below about 43%
CHX counter: counter-screen hit for Shiga toxin inhibitors, cycloheximide | cell reporter, cycloheximide protein synthesis inhibition counterscreen | max response, % | 12% of 300,000 active | AID 2314; in the data active means max response mostly above about 13%, no sharp cut-off; inactive means mostly below about 14%; further: read at 38.3 µM for the half of the compounds with a filed dose
AmpC inh detg: AmpC beta-lactamase inhibition with detergent present; 0.041% of 370,000 active; Potency, µM (titrated, usually from 114 µM), hits mostly inhibitors; AmpC hydrolysis of nitrocefin, absorbance 480 nm, 0.01% Triton; further: nearly all actives have a fitted effect of over 25% in size
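20 mM phosphate pH 7.0 + 0.01% (detergent screen) or 0.0001% Triton X-100; 5.3 nM AmpC reagent; cpd preinc 15 min RT; nitrocefin (800 uM stock) to start; A480 q20 s × 4 min; Activity was normalised to no-enzyme and no-compound control wells.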
NS1 function inh: influenza NS1 inhibition; Potency, µM (titrated, usually from 46.1 µM); 0.4% of 270,000 active; AID 2326; calls by dose curve; further: actives are rising curves; nearly all actives have a fitted effect of over 50% in size
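S. cerevisiae expressing influenza A NS1, grown in glucose, washed, then diluted 1:100 into pH 6.0 -URA galactose medium with 23 nl compound. Growth recovery read as OD600; NS1-free strain serves as control.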
Each line names hits and unclear results; the compound was inactive in the other large screens. The entries come from a sample that favours hits as a whole. Unless noted, the call rests on the fitted dose curve; in most records, active means well fitted curve in the direction sought with a large enough effect; inconclusive means small, poorly fitted or top-dose-only effect, or another doubt; inactive means no such curve, though single readings can be large; an effect the other way counts as inactive or inconclusive.

Cc1ccc2cc(C#N)c(N3CCN(C)CC3)nc2c1	none
CCCNC(=O)N1CCN(S(=O)(=O)c2ccc3c(c2)OCCO3)CC1	none (no result: Shiga inhibitor, CHX counter, NS1 function inh)
COc1cc(Br)c(/C=C/c2ccc3cccc(O)c3n2)cc1OC	none
CCc1ccc(CNC(=O)c2ccc(CSc3nc4ccncc4n3Cc3ccccc3)cc2)cc1	none (no result: AmpC no deterg, Shiga inhibitor, CHX counter, NS1 function inh)
O=C(CSc1nc(-c2ccc(F)cc2)cs1)N1CCOCC1	CHX counter 45
CCC(=O)NCc1nc2ccccc2n1Cc1ccccc1	none (no result: AmpC no deterg, Shiga inhibitor, CHX counter, NS1 function inh)
O=C(CCc1nnc(-c2ccsc2)o1)N1CCCCC1CCn1ccnc1 (stereo not drawn)	none
CCn1c(C(=O)Nc2cc(C)cc(C)c2)cc2sc(Cl)cc21	none (no result: AmpC no deterg, Shiga inhibitor, CHX counter, NS1 function inh)
COc1ccccc1NC(=O)CSc1nnc(-c2ccoc2C)o1	none (no result: Shiga inhibitor, CHX counter, NS1 function inh)
O=C(Nc1ccc(C(=O)OCc2cc(=O)n3nc(C4CC4)sc3n2)cc1)c1cccc(F)c1	none (no result: AmpC no deterg, Shiga inhibitor, CHX counter, NS1 function inh)
CCOC(=O)c1sc(=NC(=O)c2cccc(OC)c2)n(C)c1C	Shiga inhibitor 59, CHX counter 36
CN(C)S(=O)(=O)Oc1ccc(Cl)cc1C(=O)Nc1ccc(F)cc1F	none
CCOc1cc(/C=N/O)ccc1OS(=O)(=O)c1ccc(C)cc1	none
Fc1cccc(Cl)c1/C=C/c1cnc2ccccc2n1	Shiga inhibitor 75.5, CHX counter 48.5
Cc1cc(NS(=O)(=O)c2ccc(NC(=O)Cc3ccccc3)cc2)nc(C)n1	none
O=C(CN1C(=O)C2(SCC(=O)N2c2cccc(Cl)c2)c2ccccc21)NC1CCCCC1 (stereo not drawn)	none (no result: AmpC no deterg, Shiga inhibitor, CHX counter, NS1 function inh)
CC(=O)Nc1ccc2c(c1)OCCOCCOc1cc(NC(C)=O)ccc1OCCOCCOCCO2	none
Cc1ccccc1N1CC(C(=O)Nc2nnc(SCC(=O)Nc3nccs3)s2)CC1=O (stereo not drawn)	AmpC no deterg 28µM
CC(C)(O)CC[C@H](OC(=O)c1ccccc1)[C@](C)(O)[C@H]1CC[C@@]2(O)C3=CC(=O)[C@@H]4C[C@@H](O)[C@H](O)C[C@]4(C)C3CC[C@]12C (stereo partly drawn)	none
Cc1ccc(S(=O)(=O)N2Cc3ccccc3CC2C(=O)NC(C)(C)C)cc1 (stereo not drawn)	AmpC inh detg inconclusive
COCCCn1c(SCC(=O)N2CCOCC2)nc2ccccc2c1=O	none
Clc1cccc(-c2nnc(-c3ccccc3)o2)c1	Shiga inhibitor 59, CHX counter 36
CCc1cc(Cn2nc(-c3ccccc3)cc2C(=O)NCc2ccc(C)cc2)on1	none (no result: Shiga inhibitor, CHX counter, NS1 function inh)
CCCCc1nc2cc(C(=O)N3CCC[C@H]3CO)ccc2o1	Shiga inhibitor 39, CHX counter 20
CN(c1cccc(NC(=O)COc2ccccc2)c1)S(C)(=O)=O	Shiga inhibitor 75, CHX counter 43, AmpC inh detg inconclusive
CCOC(=O)c1cc(C)n(-c2ccccc2)c1C	Shiga inhibitor 52, CHX counter 50
COc1ccc(P2(=O)Nc3ccccc3N2)cc1	CHX counter 36, AmpC inh detg inconclusive
OCCCNCc1ccncc1	none (no result: AmpC no deterg, Shiga inhibitor, CHX counter, AmpC inh detg)
Cc1ccc(C2CCN(C(=S)NC(C)C)C2)cc1 (stereo not drawn)	Shiga inhibitor 64 (no result: NS1 function inh)
COc1ccc(CN2CN(S(=O)(=O)c3ccccc3)c3nc4ccccc4nc32)cc1	Shiga inhibitor 112, CHX counter 33
O=C(N/N=C/c1ccc(F)cc1)c1cc[n+]([O-])cc1	Shiga inhibitor 60.6, CHX counter 17.6
N/C(Cc1ccc(Cl)cc1Cl)=N\OC(=O)c1ccccc1	Shiga inhibitor 32, CHX counter 19 (no result: NS1 function inh)
COc1ccc(NC(=O)c2ccc(-c3ccc(OC)cc3)s2)cc1	Shiga inhibitor 72, AmpC inh detg inconclusive (no result: NS1 function inh)
CCOc1ccc(N(C)S(=O)(=O)c2ccc3c(c2)CCCN3C(C)=O)cc1	none (no result: AmpC no deterg, Shiga inhibitor, CHX counter, NS1 function inh)
Cc1ccc(NC(=O)c2ccc(-c3ccccc3)s2)cc1	none (no result: AmpC no deterg, Shiga inhibitor, CHX counter, NS1 function inh)
Cc1ccc(OCCN2C(=O)CSC2=O)cc1	CHX counter 22
COc1cccc(NC(=O)CSc2nc(=O)n(Cc3ccncc3)c3c2CCC3)c1	none (no result: AmpC no deterg, Shiga inhibitor, CHX counter, NS1 function inh)
COc1ccc(CSc2nc3nc(C)cc(C)n3n2)cc1F	none
Nc1ccc(NC(=O)CCN2CCOCC2)cc1	none
